By AC50 is commonly meant the concentration at which the activity in the assay is half-maximal.

The source of these data is PubChem BioAssay (EPA / NIEHS).

Activity calls are given as the source filed them. How the source made its calls: active means hit-call score of the fitted dose curve at least 0.9, where 1 is the maximum; inactive means score below 0.9.

A short description of the assay: CEETOX_H295R_DOC: CeeTox H295R High-throughput Steroidogenesis Assay for DOC (AID 2283439). To be noted: actives raise or lower the signal. Here is the method:
CEETOX_H295R is a cell-based, multiplexed-readout assay that uses H295R, a human adrenal gland cell line, with measurements taken at 48 hours after chemical dosing in a 96-well plate.CEETOX_H295R_DOC is one of 23 assay component(s) measured or calculated from the CEETOX_H295R assay. It is designed to make measurements of hormone induction, a form of inducible reporter, as detected with absorbance signals by HPLC-MS-MS technology.Data from the assay component CEETOX_H295R_DOC was analyzed into 1 assay endpoint. This assay endpoint, CEETOX_H295R_DOC, was analyzed with bidirectional fitting relative to DMSO as the negative control and baseline of activity. Using a type of inducible reporter, gain or loss-of-signal activity using HPLC-MS-MS was used to understand synthesis of 11-Deoxycorticosterone in H295R cell line at 48hr of chemical exposure. To generalize the intended target to other relatable targets, this assay endpoint is annotated to the steroid hormone intended target family, where the subfamily is glucocorticoids.
Cell culture and media preparation procedures were conducted in accordance with OECD Test No. 456 guidelines, with minor modifications. H295R cells (ATCC CRL-2128) were expanded for 5 passages and frozen in batches in liquid nitrogen. Prior to the steroidogenesis assay, H295R cells were thawed and passed at least 4 times. The maximum passage was 10. Cells were maintained in a 1:1 mixture of DMEM/F12 supplemented with 5ml/L ITS+ Premix (BD Bioscience) and 12.5 ml/L Nu-Serum (BD Bioscience). After seeding cells into 96-well plates at 50-60% confluency, cells were allowed to adhere overnight. Prior to chemical testing, culture medium was replaced with 175 uL medium containing 10 uM forskolin to stimulate steroidogenesis for 48 hours. Following prestimulation, forskolin medium was replaced with medium containing test chemical solubilized in DMSO (ensuring a final concentration of 0.1% DMSO). Test chemicals were incubated for 48 hours, then the medium was removed and split into 2 vials containing approximately 75uL each, and stored at -80 C prior to hormone analysis. For steroid quantification, media samples were shipped to OpAns, LLC (Durham, NC) on dry ice, and samples were thawed to room temperature prior to liquid-liquid extraction. Steroid hormones were extracted from media samples using methyl tertbutyl ether (MTBE). An extra derivatization with dansyl chloride was included for estrogen (estrone and estradiol) detection only. Steroid hormones were separated by HPLC, eluted using a reverse phase C18 gradient with electrospray positive ionization, followed by quantification by tandem mass spectrometry (MS/MS). Data were acquired on a MassHunter Workstation Acquisition version B03.01 (Agilent Technologies, Inc.) and processed using MassHunter Quantitative Analysis for QQQ. Accuracy was determined for each hormone analyte from 3 standards to determine upper and lower limits of quantification (ULOQ and LLOQ, respectively) using a 7-point standard curve. Precision and accuracy of the extraction and quantification methods were calculated as the percent relative standard deviation (%RSD) of the spiked standards and percent spiked standard recovered, respectively. […] Test medium was removed following chemical exposure, and cell viability was evaluated in the same wells by MTT. MTT procedures were as follows: after removal of test medium, 500 uL of 0.5 mg/ml of 3-[4,5-dimethylthiazol-2-y]2,5-diphenyltetrazoliumbromide solution was added to the cells. Following a 4-hour incubation at 37 C and 5% CO2 to allow formazan-crystal formation, the MTT solution was removed and blue formazan salt crystals were solubilized using 500uL anhydrous isopropanol with shaking for 20 minutes. Absorbance was read at 570 and 650nm using a Packard Fusion microplate reader. Background correction of absorbance units was used to determine percent change relative to controls. […]
Turning to `Nc1ccc([N+](=O)[O-])cc1Cl`, the outcome was inactive.

For `CCC(C)(C)c1ccc(O)cc1`, the AC50 is 21.9 µM (active).

As to `Cc1ccc(N)cc1N`, the result was inactive.

In the case of `O=P(Oc1ccccc1)(Oc1ccccc1)Oc1ccccc1`, the molecule was called inactive.

For the molecule `CCCCOCCOP(=O)(OCCOCCCC)OCCOCCCC`, the call was inactive.

`ClC(Cl)=C(c1ccc(Cl)cc1)c1ccccc1Cl`: the outcome was inactive.

On to `O=S1(=O)OCC2C(CO1)C1(Cl)C(Cl)=C(Cl)C2(Cl)C1(Cl)Cl` (stereo unspecified), for which the AC50 was 7.77 µM (active).

As for `CCNc1nc(Cl)nc(NC(C)(C)C)n1`, the result was inactive.

In the case of `Nc1cc2c3c(c1)C(c1ccccc1)=N[C@@H](NC(=O)c1cccnc1)C(=O)N3CC2`, the AC50 is 33.8 µM (active).

For `CC(C)Nc1ccc(Nc2ccccc2)cc1`, the molecule was called inactive.

Turning to `Nc1ccc(Cl)cc1`, the AC50 is 50 µM (active).

Turning to `Oc1ccc(I)cc1`, the molecule was classed as inactive.

Consider `N#Cc1c(-c2ccc(Cl)cc2)[nH]c(C(F)(F)F)c1Br`, for which the AC50 is 0.253 µM (active).

As to `CO/N=C(/C(=O)OC)c1ccccc1COc1ccccc1C`, the molecule was called inactive.

Take `c1ccc(OP(Oc2ccccc2)Oc2ccccc2)cc1`: the outcome was inactive.

`CC(=O)c1ccc(-c2ccccc2)cc1`: the AC50 was 36.5 µM (active).

Take `CCOP(=S)(OCC)SCn1nnc2ccccc2c1=O`: the outcome was inactive.

In the case of `O=S(=O)(c1ccc(O)cc1)c1ccc(O)cc1`, the AC50 was 3.31 µM (active).

As for `COP(N)(=S)OC`, the molecule was called inactive.

In the case of `CCOP(=S)(NC(C)C)Oc1ccccc1C(=O)OC(C)C` (stereo unspecified), the call was inactive.

For `CCCCc1ccc(O)cc1`, the molecule was called inactive.
